From ChEMBL document CHEMBL4513216, “Probing the Open Global Health Chemical Diversity Library for Multistage-Active Starting Points for Next-Generation Antimalarials” (ACS Infect Dis, 2020)
Out of some 68,000 compounds screened, about 2,700 (4%) showed an effect of 50% or more. This is one part of a sample in which strong results are shown more often than they occur.

What follows are molecules tested on Plasmodium berghei (assay: Screen against P. berghei liver stage (PbLuc), transformed with Luciferase, at 2uM). Settings: tested at 2 uM.
Type: functional, HepG2
For `Cc1nc(CN(Cc2ccccc2F)C2CCC2)no1`, the INHIBITION was -3.11%. With `Cc1nc(C2CCCN2C(=O)Cc2ccc(F)cc2)nc(O)c1C` (centres undefined) the INHIBITION was 46.57%. With `CC(c1ccco1)N(C(=O)c1cccc(C#N)c1)C1CC1` (centres undefined) the INHIBITION was 32.93%. In the case of `CC(C)(O)CN1CCN(C(=O)c2sccc2C#N)CC1`, the INHIBITION is reported as -29.69%. `Cc1ccc(-c2ccc(C3CNCCO3)nc2)cc1` (centres undefined) was tested, and the INHIBITION was 81.51%. With `COc1cccc(S(=O)(=O)NC(=O)COC2CCCC2)c1` the INHIBITION was 65.77%. `CN(C)C1CCN(C(=O)CCc2cc(Br)cs2)CC1` was tested, and the INHIBITION was 41.05%. `CCCOc1cc(C)ccc1NC(=O)NCCC(=O)N(C)C` gave an INHIBITION of -36.17%. `Cc1ccc(NS(=O)(=O)c2cc3c(c(C(=O)O)c2)OCCO3)c(F)c1` gave an INHIBITION of 57.95%. `CCN(CC)C(CNC(=O)c1c(C)noc1C(C)C)c1ccsc1` (centres undefined) was tested, and the INHIBITION was -25.61%. With `Cc1ccc(N2CCCC(NCC(=O)NCC3CC3)C2)nn1` (centres undefined) the INHIBITION was 42.92%. With `COc1cn(-c2ccccc2)nc1C(=O)NCCCN1CCCC(C)C1` (centres undefined) the INHIBITION was 20.11%. In the case of `O=S(=O)(Cc1ccccc1Cl)NCCCN1CCCC1`, the INHIBITION is reported as 49.88%. In the case of `Cc1nc(CCN)cc(N2CCCN(C(=O)c3ccco3)CC2)n1`, the INHIBITION is reported as 54.3%. In the case of `Cc1ccc(C(CNCc2c[nH]nc2C)N(C)C)cc1` (centres undefined), the INHIBITION is reported as 30.23%. With `c1csc(CN2CC(c3nc(-c4cnccn4)no3)C2)c1` the INHIBITION was 26.54%. With `CC(CNC(=O)CCCc1ccccn1)c1ccsc1` (centres undefined) the INHIBITION was 18.85%. For `Cc1nc(C)n(CC2CCCN2CC(=O)Nc2cc(C(C)C)no2)n1` (centres undefined), the INHIBITION was 35.42%. For `Cn1c(C(F)(F)F)nn(CCNC(=O)Nc2ccccc2F)c1=O`, the INHIBITION was 37.87%. Work on `Cc1nc(NC(=O)c2c3c(nn2C2CCS(=O)(=O)C2)CCC3)sc1C` (centres undefined) yielded an INHIBITION of 20.76%. `COc1cccc(C(=O)NCCCN2CCc3ccccc3C2)c1OC` gave an INHIBITION of 51.32%. `COc1ncccc1C1CC(=O)NCc2nc3ccccn3c21` (centres undefined) showed an INHIBITION of 29.41%. Molecule `N#CC1CCCN(c2ncnc3c2CCN(Cc2ccccc2)CC3)C1` (centres undefined) has an INHIBITION of 51.9%. For `Cc1ccc(-c2cc(C)nc(C3CCCN3S(C)(=O)=O)n2)cc1` (centres undefined), the INHIBITION was 16.87%. `c1ccc([C@@H]2CN(Cc3cccnc3)C[C@H]2c2cc[nH]n2)cc1` was tested, and the INHIBITION was 50.94%. `Cn1ccnc1CN(Cc1cccnc1)CC1CCCO1` (centres undefined) showed an INHIBITION of 41.82%. With `CC(C)(C)c1nc(CC(=O)Nc2cnccc2O)cs1` the INHIBITION was -5.75%. In the case of `CCN(Cc1cccc(-c2ccncc2)c1)S(C)(=O)=O`, the INHIBITION is reported as 63.1%. With `Cc1ccc(-n2nnc(C(=O)O)c2C)c(C)c1` the INHIBITION was -2.64%. Work on `Cn1cc(CN2CC[C@H](O)[C@@H]2Cc2ccncc2)cn1` yielded an INHIBITION of 23.94%. Work on `CC(C)N(CC(N)=O)C(=O)c1cnc(-c2ccc3c(c2)OCO3)s1` yielded an INHIBITION of 75.8%. Work on `CN(C)C[C@@H]1C[C@@H]2CN(C(=O)Cc3cccs3)CC[C@@H]2N1C` yielded an INHIBITION of 54.01%. `Cc1cccc(CN2CCCC2c2cccc(CCC(=O)O)n2)c1` (centres undefined) showed an INHIBITION of -46.81%. Work on `COc1ccccc1[C@@H]1CN(CC(=O)N2CCCCC2)C[C@H]1C(=O)O` yielded an INHIBITION of -36.91%. `CN1CCN(C(=O)c2ccc(=O)n(C)c2)c2ccccc21` gave an INHIBITION of 51.19%. `Cc1ccc(S(=O)(=O)NC(=O)C2(c3ccc(F)cc3)CCC2)c(C)c1` gave an INHIBITION of -2.2%. In the case of `Cc1sc2nc(CCN)nc(N3CCN(S(C)(=O)=O)CC3)c2c1C`, the INHIBITION is reported as 20.77%. `Cc1cc(C(=O)N2CCCC(Cn3cc(C4CC4)nn3)C2)nc(C)n1` (centres undefined) was tested, and the INHIBITION was 15.27%. `CCOC(=O)Cc1csc(NC(=O)c2cc(=O)c(OC)c[nH]2)n1` gave an INHIBITION of -5.51%. For `Cc1ccc(C(=O)N2CC(C(N)=O)O[C@H](C)C2)c(F)c1` (some centres undefined), the INHIBITION was -41.96%. `COc1cc(C)ccc1S(=O)(=O)N1CC[C@](C)(O)[C@H](C)C1` was tested, and the INHIBITION was -11.41%. Work on `Cc1ncsc1CN1C[C@@H]2CCCO[C@@H]2[C@H](N(C)C(C)C)C1` yielded an INHIBITION of -10.13%. `CCn1nccc1CNC(=O)C1CCCC1` gave an INHIBITION of -56.08%. Molecule `Cc1cc2nc(SCC(=O)N3CCOCC3)n(CC(C)C)c(=O)c2[nH]1` has an INHIBITION of 50.74%. `COc1ccc(NC(=O)C2CC2)cc1OCc1cccnc1` showed an INHIBITION of 21.24%. `O=c1c2ccccc2ncn1Cc1cc(C2CC2)[nH]n1` showed an INHIBITION of 34.98%. With `CC(C)c1cc(C(=O)N2C[C@@H]3CC[C@H]2CN(Cc2cscn2)C3)no1` the INHIBITION was 22.89%. With `CN1CCN(C(=O)Cc2ccc(S(=O)(=O)C(F)F)cc2)CC1` the INHIBITION was 63.39%. `COc1cc2c(cc1-c1nc3c(cnn3C(C)C(C)C)[nH]1)OCO2` (centres undefined) gave an INHIBITION of 7.67%. `OC1(Cn2ccc3ncccc32)CCN(Cc2cccnc2)CC1` gave an INHIBITION of 53.24%. `Cc1cc(C(=O)N2C[C@@H]3C(CN(C)CCCn4cccn4)[C@@H]3C2)c(C)o1` (some centres undefined) showed an INHIBITION of -6.53%. Molecule `O=C(CCc1ccc(-c2ccccc2)[nH]1)N1CCCC(n2ccnc2)C1` (centres undefined) has an INHIBITION of -13.92%. With `CN1CCN(C(=O)c2cccn2C)c2ccccc2C1` the INHIBITION was -9.98%. `O=C(Cc1ccc(F)cc1)NCCNCc1cccc(O)c1` was tested, and the INHIBITION was -49.9%. In the case of `CN1CCN(S(=O)(=O)c2cccc(S(=O)(=O)C3CCS(=O)(=O)C3)c2)CC1` (centres undefined), the INHIBITION is reported as 28.43%. `Cc1noc(C)c1CN1CCN(c2ccnc(-c3ccccc3)n2)CC1` gave an INHIBITION of -5.53%. `COCCn1ccc(NC(=O)Nc2ccncc2)n1` was tested, and the INHIBITION was 1.94%. For `CCn1c(C)cc(C(=O)NCc2cccc(NS(C)(=O)=O)c2)c1C`, the INHIBITION was -6.29%. In the case of `O=C(C1CCCC1)N1C[C@@H]2CCN(c3cnccn3)C[C@@H]2C1`, the INHIBITION is reported as 28.75%. `Cc1cccc(NC(=O)c2cccc(OCc3nnnn3C)c2)n1` showed an INHIBITION of -85.14%. `Cc1cc(N2CCN(CCO)CC2)nc(-c2ccncc2)n1` was tested, and the INHIBITION was 1.22%. `COc1ccc(NC(=O)Cn2ccc3c(=O)n(C)ccc32)cc1OC` gave an INHIBITION of 52.61%. With `Cc1cccc(N(C)Cc2cc(=O)n3oc(C)cc3n2)c1` the INHIBITION was 4.91%. In the case of `O=C(Nc1ncn(CC(=O)N2CCCCCC2)n1)C1CCCC1`, the INHIBITION is reported as 35.23%. Molecule `CC(C)Oc1ncc(C(=O)N2CCc3ccc(O)cc3C2)cc1Cl` has an INHIBITION of 11.33%. For `Cc1cc(C)c(CNC(=O)C(C)Oc2ccccc2C#N)c(=O)[nH]1` (centres undefined), the INHIBITION was 35.43%. Molecule `COCc1cncc2c1CCN(Cc1ccccn1)C2` has an INHIBITION of 0.3%. `Cc1cc(C(=O)N2CCN(c3nc4c(C)cccc4s3)CC2)no1` showed an INHIBITION of 7.72%. Work on `COCCn1/c(=N\C(=O)CN(C)S(C)(=O)=O)sc2cc(OC)ccc21` yielded an INHIBITION of 11.87%.
